Assay results published in PMC7862700, “An all-to-all approach to the identification of sequence-specific readers for epigenetic DNA modifications on cytosine”.

How the values were obtained:
Test in all cases: DAPPL (digital affinity profiling via proximity ligation, sequencing); 10 mM Tris-HCl pH 7.5, 50 mM NaCl, 1 mM DTT, 4% glycerol, room temperature, 30 min; GST-TFs on glutathione beads, 16-mer random dsDNA library, 0.1% formaldehyde crosslink after washing; high values mean tight binding
Conditions in all cases: protein: recombinant; tags: N-terminal GST; dsDNA, one strand shown
FLI1 = target: T1, FLI1 (Homo sapiens, UniProt Q01543 1-452)
T1 sequence: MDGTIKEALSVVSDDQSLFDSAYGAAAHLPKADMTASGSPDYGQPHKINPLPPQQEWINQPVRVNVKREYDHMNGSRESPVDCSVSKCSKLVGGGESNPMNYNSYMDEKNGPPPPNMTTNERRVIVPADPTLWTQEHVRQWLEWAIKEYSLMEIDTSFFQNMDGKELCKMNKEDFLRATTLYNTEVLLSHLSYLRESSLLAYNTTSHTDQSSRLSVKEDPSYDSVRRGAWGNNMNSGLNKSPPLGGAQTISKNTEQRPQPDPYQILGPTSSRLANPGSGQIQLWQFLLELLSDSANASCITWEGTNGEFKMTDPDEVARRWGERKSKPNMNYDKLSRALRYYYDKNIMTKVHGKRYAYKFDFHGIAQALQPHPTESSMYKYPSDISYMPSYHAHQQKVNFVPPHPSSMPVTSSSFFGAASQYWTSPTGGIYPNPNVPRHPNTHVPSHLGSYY
Outline: (§1)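 Human transcription factors carrying a GST fusion were produced in yeast, bound to glutathione beads, tagged with DNA barcodes and pooled together with a tag-only sample. Each pool was held with 200 nmole of a random double-stranded 16-mer DNA library in Tris/NaCl/DTT/glycerol buffer for 30 min at room temperature, then washed, crosslinked in 0.1% formaldehyde, proximity-ligated with BsaI/T4 ligase (1 h, 37 °C), PCR-amplified and sequenced on an Illumina NextSeq500. Binding signal is the read frequency of each hexamer for a given factor divided by its frequency in the tag-only sample.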

ELK1 = target: T2, ELK1 (Homo sapiens, UniProt P19419 1-428)
T2 sequence: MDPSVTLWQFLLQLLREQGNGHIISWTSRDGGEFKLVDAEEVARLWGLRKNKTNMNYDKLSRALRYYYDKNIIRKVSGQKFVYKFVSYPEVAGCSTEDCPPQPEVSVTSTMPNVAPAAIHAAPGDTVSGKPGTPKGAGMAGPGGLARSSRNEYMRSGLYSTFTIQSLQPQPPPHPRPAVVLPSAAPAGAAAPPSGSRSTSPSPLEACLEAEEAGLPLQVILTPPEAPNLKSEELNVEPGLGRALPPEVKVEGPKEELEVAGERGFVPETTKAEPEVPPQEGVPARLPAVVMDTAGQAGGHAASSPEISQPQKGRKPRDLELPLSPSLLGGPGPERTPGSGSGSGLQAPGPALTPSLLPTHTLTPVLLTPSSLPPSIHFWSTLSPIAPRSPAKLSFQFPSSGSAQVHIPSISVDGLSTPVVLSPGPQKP
Outline: as §1

GABPA = target: T3, GABPA (Homo sapiens, UniProt Q06546 1-454)
T3 sequence: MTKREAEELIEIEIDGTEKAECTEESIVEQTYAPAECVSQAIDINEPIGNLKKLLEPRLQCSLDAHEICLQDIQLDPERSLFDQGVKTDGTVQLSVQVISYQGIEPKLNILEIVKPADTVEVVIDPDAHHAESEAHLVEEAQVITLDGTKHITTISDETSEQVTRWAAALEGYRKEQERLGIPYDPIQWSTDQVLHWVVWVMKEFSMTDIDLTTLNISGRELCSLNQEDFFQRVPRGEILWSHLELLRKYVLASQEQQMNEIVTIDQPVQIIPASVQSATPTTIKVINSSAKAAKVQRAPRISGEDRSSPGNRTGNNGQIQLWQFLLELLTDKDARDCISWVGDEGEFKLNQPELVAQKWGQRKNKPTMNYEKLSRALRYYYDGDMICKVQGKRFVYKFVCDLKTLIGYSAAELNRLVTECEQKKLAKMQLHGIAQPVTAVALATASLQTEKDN
Outline: as §1

ERG = target: T4, ERG (Homo sapiens, UniProt P11308 1-479)
T4 sequence: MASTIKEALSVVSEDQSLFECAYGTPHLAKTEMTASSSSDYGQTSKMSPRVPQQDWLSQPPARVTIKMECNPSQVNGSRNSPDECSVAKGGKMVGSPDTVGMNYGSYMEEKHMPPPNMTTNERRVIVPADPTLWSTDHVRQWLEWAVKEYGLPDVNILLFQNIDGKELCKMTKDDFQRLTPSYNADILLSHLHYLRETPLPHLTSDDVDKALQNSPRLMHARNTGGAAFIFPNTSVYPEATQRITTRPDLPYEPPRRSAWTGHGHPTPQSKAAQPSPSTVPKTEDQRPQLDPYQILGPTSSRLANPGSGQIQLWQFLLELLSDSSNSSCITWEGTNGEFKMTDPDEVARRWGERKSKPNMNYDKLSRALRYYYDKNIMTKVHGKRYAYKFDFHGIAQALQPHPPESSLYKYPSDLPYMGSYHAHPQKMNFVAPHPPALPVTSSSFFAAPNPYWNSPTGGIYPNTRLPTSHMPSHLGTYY
Outline: as §1

ELF1 = ELF1 (Homo sapiens, UniProt P32519 1-619)
Chain of ELF1 (P32519 whole entry): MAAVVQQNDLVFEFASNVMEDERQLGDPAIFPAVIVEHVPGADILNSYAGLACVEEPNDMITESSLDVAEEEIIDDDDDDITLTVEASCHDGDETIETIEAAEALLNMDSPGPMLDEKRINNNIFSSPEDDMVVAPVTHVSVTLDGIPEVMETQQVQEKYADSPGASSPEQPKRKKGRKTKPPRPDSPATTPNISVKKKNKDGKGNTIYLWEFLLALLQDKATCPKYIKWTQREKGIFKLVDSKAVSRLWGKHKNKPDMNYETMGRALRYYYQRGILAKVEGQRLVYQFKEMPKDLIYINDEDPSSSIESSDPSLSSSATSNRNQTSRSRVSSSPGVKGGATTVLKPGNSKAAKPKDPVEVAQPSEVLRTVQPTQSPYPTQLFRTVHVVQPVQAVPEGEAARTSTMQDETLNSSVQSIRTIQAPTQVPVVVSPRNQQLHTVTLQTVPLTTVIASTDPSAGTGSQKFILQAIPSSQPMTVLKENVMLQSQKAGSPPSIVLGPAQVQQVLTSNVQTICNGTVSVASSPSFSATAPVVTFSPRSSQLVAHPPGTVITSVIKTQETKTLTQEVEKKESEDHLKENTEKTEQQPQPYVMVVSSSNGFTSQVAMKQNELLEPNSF
Outline: as §1

EHF = target: T5, EHF (Homo sapiens, UniProt Q9NZC4 1-300)
T5 sequence: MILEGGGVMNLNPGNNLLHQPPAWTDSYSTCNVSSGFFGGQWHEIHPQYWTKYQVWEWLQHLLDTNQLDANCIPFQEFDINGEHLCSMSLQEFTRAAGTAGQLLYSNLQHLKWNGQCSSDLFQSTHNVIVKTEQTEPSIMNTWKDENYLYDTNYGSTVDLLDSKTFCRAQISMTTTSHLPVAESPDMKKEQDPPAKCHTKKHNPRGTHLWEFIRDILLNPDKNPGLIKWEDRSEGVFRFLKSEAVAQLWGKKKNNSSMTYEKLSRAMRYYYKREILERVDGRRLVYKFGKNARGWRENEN
Outline: as §1

SPI1 = SPI1 (Homo sapiens, UniProt P17947 1-270)
Outline: as §1

SPIB = SPIB (Homo sapiens, UniProt Q01892 1-262)
Chain of SPIB (Q01892 whole entry): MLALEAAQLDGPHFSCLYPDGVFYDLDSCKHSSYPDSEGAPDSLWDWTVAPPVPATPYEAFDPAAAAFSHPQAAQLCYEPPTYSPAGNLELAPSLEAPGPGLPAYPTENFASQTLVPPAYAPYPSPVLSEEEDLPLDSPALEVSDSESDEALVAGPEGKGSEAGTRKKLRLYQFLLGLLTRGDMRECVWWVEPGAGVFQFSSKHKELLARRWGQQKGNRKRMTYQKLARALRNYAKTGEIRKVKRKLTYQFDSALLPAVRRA
Outline: as §1

ELK3 = target: T6, ELK3 (Homo sapiens, UniProt P41970 1-407)
T6 sequence: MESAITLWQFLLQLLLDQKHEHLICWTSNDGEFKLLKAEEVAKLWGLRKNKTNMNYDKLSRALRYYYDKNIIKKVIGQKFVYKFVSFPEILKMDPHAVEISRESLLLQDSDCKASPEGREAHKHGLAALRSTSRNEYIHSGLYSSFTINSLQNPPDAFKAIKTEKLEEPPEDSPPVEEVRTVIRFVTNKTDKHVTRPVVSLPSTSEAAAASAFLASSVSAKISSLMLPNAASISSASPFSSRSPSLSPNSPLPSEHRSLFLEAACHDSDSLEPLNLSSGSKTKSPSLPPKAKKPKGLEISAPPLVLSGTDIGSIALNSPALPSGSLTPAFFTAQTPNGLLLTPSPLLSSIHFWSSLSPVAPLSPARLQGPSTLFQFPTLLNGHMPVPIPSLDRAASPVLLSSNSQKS
Outline: as §1

FEV = target: T7, FEV (Homo sapiens, UniProt Q99581 1-238)
T7 sequence: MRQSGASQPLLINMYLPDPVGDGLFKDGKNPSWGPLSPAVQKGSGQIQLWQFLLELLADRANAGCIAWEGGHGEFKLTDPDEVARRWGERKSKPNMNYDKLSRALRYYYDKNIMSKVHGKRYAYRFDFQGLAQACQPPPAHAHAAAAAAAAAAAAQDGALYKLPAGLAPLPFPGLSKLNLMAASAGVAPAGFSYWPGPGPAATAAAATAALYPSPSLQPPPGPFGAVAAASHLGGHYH
Outline: as §1

ETV5 = ETV5 (Homo sapiens, UniProt P41161 1-510)
Chain of ETV5 (P41161 whole entry): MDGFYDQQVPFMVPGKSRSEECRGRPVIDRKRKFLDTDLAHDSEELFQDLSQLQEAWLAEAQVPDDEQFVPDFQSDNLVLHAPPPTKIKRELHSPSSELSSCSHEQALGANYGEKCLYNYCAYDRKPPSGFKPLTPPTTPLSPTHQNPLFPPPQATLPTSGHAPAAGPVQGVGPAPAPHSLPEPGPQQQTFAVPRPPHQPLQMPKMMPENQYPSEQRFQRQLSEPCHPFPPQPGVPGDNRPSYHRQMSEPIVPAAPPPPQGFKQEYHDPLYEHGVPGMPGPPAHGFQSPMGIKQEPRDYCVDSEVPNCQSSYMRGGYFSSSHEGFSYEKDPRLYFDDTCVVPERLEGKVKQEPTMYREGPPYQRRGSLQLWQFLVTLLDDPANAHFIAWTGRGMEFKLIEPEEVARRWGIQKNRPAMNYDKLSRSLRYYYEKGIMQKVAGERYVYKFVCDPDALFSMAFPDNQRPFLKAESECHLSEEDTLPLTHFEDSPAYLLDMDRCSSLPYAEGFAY
Outline: as §1

SPIC = target: T8, SPIC (Homo sapiens, UniProt Q8N5J4 1-248)
T8 sequence: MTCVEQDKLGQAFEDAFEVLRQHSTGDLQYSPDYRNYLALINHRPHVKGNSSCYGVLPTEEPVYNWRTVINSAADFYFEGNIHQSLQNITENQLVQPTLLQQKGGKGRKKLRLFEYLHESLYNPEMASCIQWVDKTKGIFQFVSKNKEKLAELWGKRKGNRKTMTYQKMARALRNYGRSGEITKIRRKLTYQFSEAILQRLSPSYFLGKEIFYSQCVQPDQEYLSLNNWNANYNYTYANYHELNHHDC
Outline: as §1

ELF4 = ELF4 (Homo sapiens, UniProt Q99607 1-663)
Chain of ELF4 (Q99607 whole entry): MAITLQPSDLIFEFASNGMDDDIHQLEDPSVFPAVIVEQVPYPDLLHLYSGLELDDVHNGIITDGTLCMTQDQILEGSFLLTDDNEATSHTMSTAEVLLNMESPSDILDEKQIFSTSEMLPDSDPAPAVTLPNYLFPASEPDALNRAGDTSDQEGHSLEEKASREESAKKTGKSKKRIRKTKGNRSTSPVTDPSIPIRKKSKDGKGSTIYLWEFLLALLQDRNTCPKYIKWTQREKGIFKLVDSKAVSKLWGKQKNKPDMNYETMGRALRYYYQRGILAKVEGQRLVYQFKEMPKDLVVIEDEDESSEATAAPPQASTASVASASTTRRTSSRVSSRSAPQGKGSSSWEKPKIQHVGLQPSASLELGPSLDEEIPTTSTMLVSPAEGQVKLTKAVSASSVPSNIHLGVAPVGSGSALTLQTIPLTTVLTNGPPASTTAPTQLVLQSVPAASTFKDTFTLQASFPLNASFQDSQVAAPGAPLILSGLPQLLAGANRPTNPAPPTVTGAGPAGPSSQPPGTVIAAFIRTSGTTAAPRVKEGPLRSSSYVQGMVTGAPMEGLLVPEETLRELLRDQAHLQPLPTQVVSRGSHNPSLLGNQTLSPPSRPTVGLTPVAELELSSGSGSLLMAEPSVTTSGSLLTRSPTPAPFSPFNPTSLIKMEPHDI
Outline: as §1

ETV1 = ETV1 (Homo sapiens, UniProt P50549 1-477)
Chain of ETV1 (P50549 whole entry): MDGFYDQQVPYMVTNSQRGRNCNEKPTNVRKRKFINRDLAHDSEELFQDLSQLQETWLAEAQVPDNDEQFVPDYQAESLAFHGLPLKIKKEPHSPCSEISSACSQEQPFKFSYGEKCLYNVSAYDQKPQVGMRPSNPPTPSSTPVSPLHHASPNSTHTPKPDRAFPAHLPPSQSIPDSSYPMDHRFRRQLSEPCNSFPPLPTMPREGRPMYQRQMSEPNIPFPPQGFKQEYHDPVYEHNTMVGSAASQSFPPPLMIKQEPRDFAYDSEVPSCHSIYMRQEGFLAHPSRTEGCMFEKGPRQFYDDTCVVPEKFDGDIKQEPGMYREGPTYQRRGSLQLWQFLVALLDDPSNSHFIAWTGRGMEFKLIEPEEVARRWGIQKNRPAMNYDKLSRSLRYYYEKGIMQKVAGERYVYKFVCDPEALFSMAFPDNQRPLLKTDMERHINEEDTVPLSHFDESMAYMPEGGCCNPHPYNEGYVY
Outline: as §1

ERF = target: T9, ERF (Homo sapiens, UniProt P50548 1-548)
T9 sequence: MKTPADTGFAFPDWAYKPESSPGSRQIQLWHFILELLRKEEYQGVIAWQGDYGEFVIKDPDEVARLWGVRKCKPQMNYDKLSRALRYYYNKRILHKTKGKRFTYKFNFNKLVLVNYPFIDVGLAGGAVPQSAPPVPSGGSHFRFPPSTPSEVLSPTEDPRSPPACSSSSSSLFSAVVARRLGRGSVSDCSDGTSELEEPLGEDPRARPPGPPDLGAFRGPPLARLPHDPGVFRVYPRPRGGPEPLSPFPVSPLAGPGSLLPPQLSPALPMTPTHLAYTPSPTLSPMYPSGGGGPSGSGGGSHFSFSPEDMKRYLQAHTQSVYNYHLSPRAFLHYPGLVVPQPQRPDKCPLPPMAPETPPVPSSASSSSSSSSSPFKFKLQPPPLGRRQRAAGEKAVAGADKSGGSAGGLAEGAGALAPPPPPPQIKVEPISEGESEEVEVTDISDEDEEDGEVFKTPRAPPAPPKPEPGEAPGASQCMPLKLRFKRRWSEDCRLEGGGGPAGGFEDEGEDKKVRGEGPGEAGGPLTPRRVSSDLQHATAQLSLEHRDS
Outline: as §1

ETV3L = target: T10, ETV3L (Homo sapiens, UniProt Q6ZN32 1-361)
T10 sequence: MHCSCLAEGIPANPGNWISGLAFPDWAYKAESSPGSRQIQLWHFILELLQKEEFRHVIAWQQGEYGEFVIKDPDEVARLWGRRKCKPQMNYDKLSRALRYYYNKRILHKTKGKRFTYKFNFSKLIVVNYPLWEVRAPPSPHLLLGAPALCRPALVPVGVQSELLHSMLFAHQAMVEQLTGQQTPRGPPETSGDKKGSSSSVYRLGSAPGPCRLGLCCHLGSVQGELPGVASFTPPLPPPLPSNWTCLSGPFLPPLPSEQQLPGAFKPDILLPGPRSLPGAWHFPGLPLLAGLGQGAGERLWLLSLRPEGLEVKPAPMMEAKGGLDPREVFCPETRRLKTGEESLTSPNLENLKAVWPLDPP
Outline: as §1

ETS2 = target: T11, ETS2 (Homo sapiens, UniProt P15036 1-469)
T11 sequence: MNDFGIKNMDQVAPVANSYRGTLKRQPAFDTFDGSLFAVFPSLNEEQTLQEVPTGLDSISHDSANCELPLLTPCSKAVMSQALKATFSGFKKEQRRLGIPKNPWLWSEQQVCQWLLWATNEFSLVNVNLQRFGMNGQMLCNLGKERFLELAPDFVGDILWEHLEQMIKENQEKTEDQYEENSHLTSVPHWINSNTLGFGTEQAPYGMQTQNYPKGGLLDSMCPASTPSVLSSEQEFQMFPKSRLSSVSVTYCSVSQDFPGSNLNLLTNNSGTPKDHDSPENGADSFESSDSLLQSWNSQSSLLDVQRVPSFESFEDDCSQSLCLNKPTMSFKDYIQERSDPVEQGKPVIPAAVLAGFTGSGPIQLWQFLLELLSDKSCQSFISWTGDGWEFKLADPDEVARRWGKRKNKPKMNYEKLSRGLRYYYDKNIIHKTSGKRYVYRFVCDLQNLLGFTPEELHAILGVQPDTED
Outline: as §1

ETV3 = target: T12, ETV3 (Homo sapiens, UniProt P41162-2 1-143)
T12 sequence: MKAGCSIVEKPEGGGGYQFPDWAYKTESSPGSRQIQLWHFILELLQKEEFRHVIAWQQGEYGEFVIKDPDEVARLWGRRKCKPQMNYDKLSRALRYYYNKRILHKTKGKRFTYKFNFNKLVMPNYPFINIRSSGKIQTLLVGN
Outline: as §1

ETV6 = ETV6 (Homo sapiens, UniProt P41212 1-452)
Chain of ETV6 (P41212 whole entry): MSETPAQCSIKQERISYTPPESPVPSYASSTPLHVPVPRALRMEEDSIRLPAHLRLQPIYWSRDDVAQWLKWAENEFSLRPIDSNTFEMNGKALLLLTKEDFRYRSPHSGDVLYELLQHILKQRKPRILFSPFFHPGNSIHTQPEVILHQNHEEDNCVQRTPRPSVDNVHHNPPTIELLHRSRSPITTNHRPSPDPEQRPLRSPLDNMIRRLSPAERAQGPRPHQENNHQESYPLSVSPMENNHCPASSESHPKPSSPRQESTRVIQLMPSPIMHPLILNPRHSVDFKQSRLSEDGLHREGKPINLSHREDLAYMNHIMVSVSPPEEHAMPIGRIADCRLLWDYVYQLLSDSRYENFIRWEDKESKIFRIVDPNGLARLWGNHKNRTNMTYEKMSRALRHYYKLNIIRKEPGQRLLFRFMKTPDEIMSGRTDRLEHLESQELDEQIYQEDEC
Outline: as §1

ACATGG
binding signal (FLI1): 1.17 fold enrichment (6-mer frequency, TF over GST control)
binding signal (ELK1): 1.13 fold enrichment (6-mer frequency, TF over GST control)
binding signal (GABPA): 1.15 fold enrichment (6-mer frequency, TF over GST control)
binding signal (ERG): 1.16 fold enrichment (6-mer frequency, TF over GST control)
binding signal (ELF1): 1.15 fold enrichment (6-mer frequency, TF over GST control)
binding signal (EHF): 1.1 fold enrichment (6-mer frequency, TF over GST control)
binding signal (SPI1): 1.14 fold enrichment (6-mer frequency, TF over GST control)
binding signal (SPIB): 1.04 fold enrichment (6-mer frequency, TF over GST control)
binding signal (ELK3): 1.09 fold enrichment (6-mer frequency, TF over GST control)
binding signal (FEV): 1.04 fold enrichment (6-mer frequency, TF over GST control)
binding signal (ETV5): 1.1 fold enrichment (6-mer frequency, TF over GST control)
binding signal (SPIC): 1.18 fold enrichment (6-mer frequency, TF over GST control)
binding signal (ELF4): 1.21 fold enrichment (6-mer frequency, TF over GST control)
binding signal (ETV1): 1.14 fold enrichment (6-mer frequency, TF over GST control)
binding signal (ERF): 1.14 fold enrichment (6-mer frequency, TF over GST control)
binding signal (ETV3L): 1.19 fold enrichment (6-mer frequency, TF over GST control)
binding signal (ETS2): 1.14 fold enrichment (6-mer frequency, TF over GST control)
binding signal (ETV3): 1.13 fold enrichment (6-mer frequency, TF over GST control)
binding signal (ETV6): 1.14 fold enrichment (6-mer frequency, TF over GST control)
